Data taken from PubChem BioAssay (Tox21).
Inconclusive results are not listed. Activity calls are given as the source filed them. The call rests on the fitted dose curve; in most records, active means well fitted activation curve with a large enough effect; inconclusive means small, poorly fitted or top-dose-only effect; inactive means flat fitted curve, though single readings scatter. Positions of bridges follow the written chain, without caps; N, C: chain ends. Non-standard residues stand in square brackets, D forms with d. Residues, ends and D or L forms follow the SMILES beside them. *: point of attachment. Dab(CH2SO3H) = N[C@@H](CCNCS(=O)(=O)O)C(=O)O; X3 = CC[C@@H](C)CCCCC(=O)*; Dab = NCC[C@H](N)C(=O)O

assay: qHTS assay to identify small molecule phospholipidosis (PLD) inducers (AID 1259344); settings: HepG2 phospholipidosis, LipidTOX Red imaging, 24 h; series mostly up to 38.3 µM; PLD induction: at the top concentration
Outline: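 HepG2 cells grown on collagen I take up LipidTOX Red while exposed to compound for 24 h; after fixation they are imaged at 20x and pit metrics are extracted.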
On the % scale 0 is the no-effect control and ±100 the full control effect.

| Structure (SMILES) | PLD induction | Potency |
| --- | --- | --- |
| COc1ccc(/C=C/C(=O)O)cc1 | 2.97% (inactive) |  |
| N[C@H](C(=O)O)[C@@H]1CC(Cl)=NO1 | -1.19% (inactive) |  |
| CO/N=C(\C(=O)N[C@@H]1C(=O)N2C(C(=O)O)=C(C[N+]3(C)CCCC3)CS[C@H]12)c1csc(N)n1 | 0.0622% (inactive) |  |
| C[C@@H]1O[C@@H](OC[C@H]2O[C@@H](Oc3c(-c4ccc(OCCO)c(OCCO)c4)oc4cc(OCCO)cc(O)c4c3=O)[C@H](O)[C@@H](O)[C@@H]2O)[C@H](O)[C@H](O)[C@H]1O | 0.559% (inactive) |  |
| CCCC(CCC)C(=O)OC1C[C@H]2CC[C@@H](C1)[N+]2(C)C (stereo not given in full) |  | inactive |
| CCCn1c(=O)[nH]c(=O)c2[nH]cnc21 | -0.81% (inactive) |  |
| Cc1cnc(C(=O)O)c[n+]1[O-] |  | inactive |
| C=CC1=C(C(=O)O)N2C(=O)[C@@H](NC(=O)/C(=N/OCC(=O)O)c3csc(N)n3)[C@H]2SC1 (stereo in doubt) | -0.167% [at 15.5 µM] (inactive) |  |
| NC(=O)[C@H]1O[C@@H](O)[C@H](O)[C@@H](O)[C@@H]1O | 0.14% (inactive) |  |
| Cc1onc(-c2c(F)cccc2Cl)c1C(=O)N[C@@H]1C(=O)N2[C@@H]1SC(C)(C)[C@@H]2C(=O)O |  | inactive |
| CC(C)(C)C(=O)OCC(=O)[C@H]1CC[C@H]2[C@@H]3CCC4=CC(=O)CC[C@]4(C)[C@H]3CC[C@]12C | -0.848% (inactive) |  |
| Cc1cn([C@H]2C[C@H](O)[C@@H](CO)O2)c(=O)[nH]c1=O | 0.288% (inactive) |  |
| CO[C@H]1C[C@@H]2CC[C@@H](C)[C@@](O)(O2)C(=O)C(=O)N2CCCC[C@H]2C(=O)O[C@H]([C@H](C)C[C@@H]2CC[C@@H](O)[C@H](OC)C2)CC(=O)[C@H](C)C=C(C)[C@@H](O)[C@@H](OC)C(=O)[C@H](C)C[C@H](C)/C=C/C=CC=C1C |  | inactive |
| O=C(Cn1cnnn1)N[C@@H]1C(=O)N2C(C(=O)O)=C(CSc3nncs3)CS[C@H]12 |  | inactive |
| CCCCCCCCCCCCCCCCCC(=O)O | -0.834% (inactive) |  |
| CCCCCCCCCCCCCCCC[n+]1ccccc1 | -1.54% (inactive) |  |
| CC[C@H]1OC(=O)[C@H](C)C(=O)[C@H](C)[C@@H](O[C@@H]2O[C@H](C)C[C@H](N(C)C)[C@H]2O)[C@](C)(OC)C[C@@H](C)C(=O)[C@H](C)[C@H]2N(CCCCn3cnc(-c4cccnc4)c3)C(=O)O[C@]12C |  | inactive |
| COc1ccc(/C=C/C(=O)Nc2ccccc2C(=O)O)cc1OC | 0.0503% (inactive) |  |
| CC1(C)S[C@@H]2[C@H](N3C(=O)C(c4ccccc4)NC3(C)C)C(=O)N2[C@H]1C(=O)O (stereo not given in full) | 2.57% (inactive) |  |
| CC(C)NCC1CCc2cc(CO)c([N+](=O)[O-])cc2N1 (stereo not given) | 0.619% [at 15.5 µM] (inactive) |  |

| Structure (SMILES) | PLD induction | Potency |
| --- | --- | --- |
| CC(CNC(=O)c1cccnc1)NC(=O)c1cccnc1 (stereo not given) | -0.161% (inactive) |  |
| CC[C@@H](C)CCCCC(=O)N[C@@H](CCNCS(=O)(=O)O)C(=O)N[C@H](C(=O)N[C@@H](CCNCS(=O)(=O)O)C(=O)N[C@H]1CCNC(=O)[C@H]([C@@H](C)O)NC(=O)[C@H](CCNCS(=O)(=O)O)NC(=O)[C@H](CCNCS(=O)(=O)O)NC(=O)[C@H](CC(C)C)NC(=O)[C@@H](CC(C)C)NC(=O)[C@H](CCNCS(=O)(=O)O)NC1=O)[C@@H](C)O (X3-[Dab(CH2SO3H)]T[Dab(CH2SO3H)][Dab][Dab(CH2SO3H)][dL]L[Dab(CH2SO3H)][Dab(CH2SO3H)]T; lactam 4-C) | 19.3% (inactive) |  |
| CCCCCCCCCCCCCCCCCCOCC(COP(=O)([O-])OCC[N+](C)(C)C)OC (stereo not given) | -0.602% (inactive) |  |
| CN=C(N)NCCC[C@H](N)C(=O)O |  | inactive |
| OCl | -0.15% (inactive) |  |
| COc1cc2c(c(OC)c1OC)-c1c(cc3c(c1OC)OCO3)C[C@@H](C)[C@](C)(O)C2 |  | inactive |
| Cc1cccc(C)c1NC(=O)C1CCCCN1C (stereo not given) | 0.739% (inactive) |  |
| CCCCCCCCCCCCCCCC(=O)OC[C@H](COP(=O)([O-])OCC[N+](C)(C)C)OC(=O)CCCCCCCCCCCCCCC | -0.199% (inactive) |  |
| O=C1c2ccccc2-c2n[nH]c3cccc1c23 | -0.308% (inactive) |  |
| C[N+](C)(C)CCOP(=O)(O)OP(=O)([O-])OC[C@H]1O[C@@H](n2ccc(N)nc2=O)[C@H](O)[C@@H]1O |  | inactive |
| NCCO/C=C/[C@H](N)C(=O)O | 1.88% (inactive) |  |
| NC(N)=NCC1COC2(CCCCC2)O1 (stereo not given) | -0.62% [at 15.5 µM] (inactive) |  |
| CC(C)(COP(=O)(O)OP(=O)(O)OC[C@H]1O[C@@H](n2cnc3c(N)ncnc32)[C@H](O)[C@@H]1OP(=O)(O)O)C(O)C(=O)NCCC(=O)NCCS (stereo not given in full) | -0.705% (inactive) |  |
| C1CCc2nnnn2CC1 | -0.258% (inactive) |  |
| CCN(CC)C(=S)S | -0.588% (inactive) |  |
| C=C(Nc1ccc(OCC)cc1)Nc1ccc(OCC)cc1 | 8.79% (inactive) |  |
| N[C@@H](Cc1ccc(O)c(O)c1)C(=O)O | 8.4% (inactive) |  |
| CCN(CC)CCOC[C@H]1O[C@@H](O)[C@H](OCCN(CC)CC)[C@@H](O)[C@@H]1O | -0.208% (inactive) |  |
| COc1ccc(/C=N/NC(=O)c2ccncc2)c(C(=O)O)c1OC | -0.55% (inactive) |  |
| O=C(O)c1cc(=O)c2c3nc4ccccc4oc-3cc(=O)c2[nH]1 | -1.09% (inactive) |  |
